# In PubChem BioAssay (NCATS):
# Inconclusive results are not listed. Calls of active or inactive are those of the source. Calls come from the whole dose curve; as a rule, active = well fitted inhibition curve with a large enough effect; inconclusive = small, poorly fitted or top-dose-only effect; inactive = no such curve, though single readings can be large or run the other way.
# Target: Cytochrome P450 3A4 (Homo sapiens) (UniProt P08684)
# Test: qHTS Assay for Inhibitors and Substrates of Cytochrome P450 3A4 (AID 884); note: nearly all actives have a fitted effect of over 50% in size
# Conditions: recombinant CYP3A4, Luciferin-PPXE luminescence; series mostly up to 57.1 µM; activity change, negative = inhibition: at the top concentration
# Outline: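 20 nM human CYP3A4 with 25 uM Luciferin-PPXE (at KM) in 200 mM KPO4, preincubated 10 min with compound; NADPH regeneration started a 60 min RT reaction. Luciferin detected by luminescence, normalized to 57 uM ketoconazole as full inhibition.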
# % is set by controls: 0 for no effect and ±100 for the full control effect; potency is the fitted concentration of half-maximal effect.
# Chain of Cytochrome P450 3A4 (Homo sapiens) (P08684 whole entry, looked up): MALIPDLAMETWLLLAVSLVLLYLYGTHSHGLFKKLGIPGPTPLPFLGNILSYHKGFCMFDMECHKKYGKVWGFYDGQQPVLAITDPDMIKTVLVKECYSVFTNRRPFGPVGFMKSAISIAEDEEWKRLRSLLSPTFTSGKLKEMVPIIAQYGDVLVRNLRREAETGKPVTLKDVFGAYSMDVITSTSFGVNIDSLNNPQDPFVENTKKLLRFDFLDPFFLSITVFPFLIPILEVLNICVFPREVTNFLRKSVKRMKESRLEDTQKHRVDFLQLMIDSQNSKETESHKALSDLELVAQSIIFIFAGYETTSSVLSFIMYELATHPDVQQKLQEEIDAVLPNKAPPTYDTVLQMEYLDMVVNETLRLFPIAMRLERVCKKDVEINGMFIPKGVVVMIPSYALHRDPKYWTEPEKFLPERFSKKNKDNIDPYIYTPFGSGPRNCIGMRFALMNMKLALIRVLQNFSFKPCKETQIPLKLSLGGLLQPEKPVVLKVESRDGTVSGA
SMILES,Potency,"activity change, negative = inhibition"
CO[C@H]1COC(=O)[C@H](C)NC(=O)C/C=C\[C@@H](C)[C@@H](NS(=O)(=O)c2ccc(C)cc2)COC(=O)[C@H](OCc2ccccc2)/C=C\[C@@H]1C,3.16 µM (active),–
COC(=O)CC1Oc2cc3oc4c5ccccc5oc(=O)c4c3cc2O1 (stereo not given),–,-0.639% (inactive)
COC(=O)c1ccc(CN2[C@H](C(=O)OC)C[C@@]3(O)[C@@H](O)[C@@H](O)[C@@H](O)C[C@@H]23)cc1,–,-18.1% (inactive)
COC(=O)[C@@H]1C[C@@]2(O)[C@@H](O)[C@@H](O)[C@@H](O)C[C@H]2N1CC1CC1,–,-26.7% (inactive)
CCC1=C2CC[C@H]3C(=O)N(c4ccccc4)C(=O)[C@H]3[C@H]2[C@@]2(C)C(=NCc3ccccc3)OC(=O)N2C1=O,3.98 µM (active),–
COC(=O)c1ccc(C23CC4(C2)[C@H](CN(Cc2ccc(-c5ccccc5)cc2)[C@@H]4c2ccccc2)C3c2ccc(C(F)(F)F)cc2)cc1 (stereo not given in full),–,-24.4% (inactive)
CCC1=C(OC(=O)N(CC)CC)N2C(=O)OC(=NCC3CC3)[C@]2(Cc2ccccc2)[C@H]2C1=CC[C@H]1C(=O)N(CC)C(=O)[C@H]12,5.01 µM (active),–
Cc1ccc(S(=O)(=O)N[C@H]2COC(=O)C/C=C\[C@@H](C)[C@H](NS(=O)(=O)c3ccc(C)cc3)COC(=O)C/C=C\[C@H]2C)cc1,3.16 µM (active),–
CCCCCCCCCCCCCCCC(=O)NCCc1ccc(O)c(O)c1,–,-24.9% (inactive)
O=C(N/N=C1/C[C@@H](O)[C@@H](O)[C@@H]2[C@@H]3C(=O)N(Cc4ccc5c(c4)OCO5)C(=O)[C@H]3CC[C@H]12)OCc1ccccc1,3.98 µM (active),–
CCC1=C(OC(=O)N(CC)CC)N2C(=O)OC(=NCCOC)[C@]2(Cc2ccccc2)[C@H]2C1=CC[C@H]1C(=O)N(CC)C(=O)[C@H]12,5.01 µM (active),–
O=C(O)c1cc(C(F)(F)F)nc2ccccc12,–,-23.6% (inactive)
CCC1=C2CC[C@H]3C(=O)N(c4ccccc4)C(=O)[C@H]3[C@H]2[C@@]2(C)C(=NCC3CC3)OC(=O)N2C1=O,10 µM (active),–
CCCCCCNC(=O)Nc1ccc(S(=O)(=O)Nc2ccc(CCNC[C@H](O)COc3ccc(O)cc3)cc2)cc1,7.94 µM (active),–
COc1c(O)c(O)cc2c1oc1c3cc(C)ccc3oc(=O)c21,25.1 µM (active),–
OB(O)c1cc2ccccc2s1,–,-8.26% (inactive)
CCC1=C2CC[C@H]3C(=O)NC(=O)[C@H]3[C@H]2[C@@]2(Cc3ccccc3)C(=NCc3ccccc3)OC(=O)N2C1=O,6.31 µM (active),–
CCC1=C(OC(=O)N(CC)CC)N2C(=O)OC(=NCC(=O)OC)[C@]2(Cc2ccccc2)[C@H]2C1=CC[C@H]1C(=O)N(C)C(=O)[C@H]12,10 µM (active),–
CN1C[C@@H]2C(c3ccc(C(F)(F)F)cc3)C3(c4ccc(C#N)cc4)CC2(C3)[C@H]1c1ccccc1 (stereo not given in full),20 µM (active),–
CO[C@@H]1COC(=O)CCC[C@@H](C)[C@H](OC)COC(=O)[C@H](Cc2ccccc2)NC(=O)C/C=C\[C@H]1C,3.98 µM (active),–

SMILES,Potency,"activity change, negative = inhibition"
Cn1c(N)c(C(=O)COC(=O)c2cc(-c3ccco3)nc3ccccc23)c(=O)n(Cc2ccccc2)c1=O,10 µM (active),–
COC(=O)[C@@H]1C[C@@]2(O)[C@H](O)[C@H](O)[C@H](O)C[C@H]2N1Cc1cccc2ccccc12,–,-29.9% (inactive)
COC(=O)[C@@H]1C[C@@]2(O)[C@@H](O)[C@@H](O)[C@@H](O)C[C@H]2N1Cc1ccc(Cl)cc1,–,-7.3% (inactive)
CN1C[C@@H]2C(c3ccc(C(F)(F)F)cc3)C3(c4ccccc4)CC2(C3)[C@H]1c1ccccc1 (stereo not given in full),–,-28.8% (inactive)
CC(C)Cn1c(N)c(C(=O)COC(=O)c2cc(-c3ccccc3)nc3ccccc23)c(=O)n(C)c1=O,–,1.1% (inactive)
Cc1cc(C(=O)O)sc1C(N)C(=O)O (stereo not given),–,-25.7% (inactive)
CCC1=C(OC(=O)N(CC)CC)N2C(=O)OC(=NCC(=O)OC)[C@]2(Cc2ccccc2)[C@H]2C1=CC[C@H]1C(=O)N(CC(=O)OC)C(=O)[C@H]12,5.01 µM (active),–
CCC1=C(OC(=O)N(CC)CC)N2C(=O)OC(=NCC3CC3)[C@]2(C)[C@H]2C1=CC[C@H]1C(=O)N(C)C(=O)[C@H]12,10 µM (active),–
O=C(O)c1ccc(NS(=O)(=O)c2ccsc2C(=O)O)cc1,–,-21.7% (inactive)
C/C(CCN1CCCCc2nc(C)c(C)cc21)=N\OC[C@@H](O)COCc1ccco1,3.98 µM (active),–
COC(=O)c1cccc(C23CC4(C2)[C@H](CN(C)[C@@H]4c2ccccc2)C3c2ccccc2)c1 (stereo not given in full),7.94 µM (active),–
CN(C)/C=N/c1cc(=O)[nH]c(=O)n1C,–,7.82% (inactive)
COC(=O)CC1Oc2cc3oc4c(c3cc2O1)C(=O)CC(C)(C)C4 (stereo not given),–,16.3% (inactive)
O=C(Nc1cc(NC(=O)c2ccccc2)c(C(=O)O)cc1C(=O)O)c1ccccc1,–,-14% (inactive)
CN(C)c1ccc(CNC(=O)[C@@]2(C)C=C[C@@H](Cc3ccccc3)N2C)cc1,–,-79.9% (inactive)
C[C@@]1(O)C(O)[C@@H](CO)O[C@H]1n1cnc2c(NC3CCCC3)nc(Cl)nc21 (stereo not given in full),–,-29.2% (inactive)
CCC1=C(OC(=O)N(CC)CC)N2C(=O)OC(=NCCc3c[nH]c4ccccc34)[C@]2(Cc2ccccc2)[C@H]2C1=CC[C@H]1C(=O)NC(=O)[C@H]12,2 µM (active),–
N#Cc1ccc(C23CC4(C2)[C@H](CN(Cc2ccc(-c5ccccc5)cc2)[C@@H]4c2ccccc2)C3c2ccc(Cl)nc2)cc1 (stereo not given in full),–,-29.1% (inactive)
COC(=O)[C@@H]1C[C@@]2(O)[C@H](O)[C@H](O)[C@H](O)C[C@H]2N1Cc1ccc(N2CCOCC2)cc1,–,-19.1% (inactive)
CC(C)Cn1c(N)c(C(=O)COC(=O)c2cc(C(F)(F)F)nc3ccccc23)c(=O)n(C)c1=O,–,-9.49% (inactive)
